Screening results: PubChem BioAssay, The Scripps Research Institute Molecular Screening Center
An excerpt weighted towards active compounds, which were near 4.2% of everything screened.
DAX1 StAR inh: DAX1 (NR0B1) inhibitors on StAR promoter, primary screen, cell-based, luminescence, SF-1 (NR5A1), full-length DAX-1; HEK293T StAR-luciferase reporter, SF-1/DAX-1 repression relief; inhibition, % at 6.8 µM; actives 1.1% (n = 370,000); AID 652010, 2013;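 active means inhibition above the mean over all tested compounds plus 3 SD, cut at about 3.6% in these data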;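 further: 0% = DAX-1 cells with DMSO and 100% = cells lacking DAX-1 with DMSO; higher inhibition means more luminescence from relief of DAX-1 repression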
ssDAF12 agonist: S. stercoralis DAF-12 nuclear receptor activators, primary screen, cell-based, luminescence, HEK293, GRIP1 co-expression, lit1-tk-luc; Nuclear hormone receptor DAF-12 (Strongyloides stercoralis); actives 1% (n = 370,000); HEK293 ssDAF-12/GRIP1 lit1-tk-luc reporter; % of 3 µM dafachronic acid response; AID 652126, 2013; activation, % at 6.8 µM;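 active means activation above the mean over all tested compounds plus 3 SD, cut at about 0.9% in these data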;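 further: 0% = DMSO-only wells and 100% = 3 µM delta7-dafachronic acid wells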
hgDAF12 agonist: H. glycines DAF-12 receptor agonists, primary screen, cell-based, luminescence, HEK293, GAL4 fusion, UAS-luciferase; Nuclear hormone receptor DAF-12 (Heterodera glycines), GAL4 fusion; activation, % at 6.8 µM; actives 1.8% (n = 370,000); HEK293 GAL4-hgDAF12 UAS-luciferase reporter, agonist luminescence; normalized to butyrate control;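 active means activation above a cutoff set at the mean of all screened compounds plus 3 SD, cut at about 10% in these data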;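 further: 0% = DMSO wells and 100% = sodium butyrate wells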
SMARCA2 act: SMARCA2 (BRM) function activators, primary screen, cell-based, luminescence, high throughput | actives 1% (n = 370,000) | MG213 cells, MMTV-luciferase reporter, dexamethasone, overnight | activation, % at 9.1 µM; in the data active means activation above about 7.8%;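 further: 0% = vehicle wells and 100% = reference activator wells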
hcDAF-12 act: H. contortus DAF-12 nuclear receptor activators, primary screen, cell-based, luminescence, HEK293, lit1-tk-luc reporter. actives 1.4% (n = 370,000). HEK293 hcDAF-12 lit1-tk-luc reporter; 0% DMSO, 100% Δ7-dafachronic acid. activation, % at 6.8 µM. AID 652067, 2013;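 active means activation above the mean of all tested compounds plus 3 SD, cut at about 5.5% in these data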;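 further: 100% = response to 3 µM Δ7-dafachronic acid high control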
The depositor's hits bear a star; nt = no result shown.

SMILES | DAX1 StAR inh | ssDAF12 agonist | hgDAF12 agonist | SMARCA2 act | hcDAF-12 act
O=C1CCCc2nc3c(cc21)C(O)Oc1c-3ccc2ccccc12 (stereo unspecified) | 2 | -1 | 12* | 4 | 2
Cc1cc(NC(=O)C(C)C)n(-c2nc3ccccc3s2)n1 | 1 | 0.9* | 3 | -3 | 6
COc1ccc(/C=C2\CCc3c2nc2ccccc2c3C(=O)O)cc1OC | 4.3* | 0 | 1 | 2 | 4
COCCn1c(C)cc(C(=O)COC(=O)C23CC4CC(CC(O)(C4)C2)C3)c1C | 4.5* | 0 | 8 | 0 | 5
CC1Sc2ccc(C#N)cc2N(Cc2cccc(C(F)(F)F)c2)C1=O (stereo unspecified) | 1 | -2 | -2 | -1 | -2
CCOC(=O)[C@]12CCC=C1N(Cc1ccccc1)C(=O)[C@H](CC(=O)N1CCOCC1)C2 | 4.3* | -1 | 2 | 3 | 2
COc1ccc(/C=C/C(=O)NCCc2nc3ccccc3[nH]2)cc1 | -1 | 1.1* | 2 | 5 | 1
Cc1cccc(OCCCN2CCC(C(O)(c3ccccc3)c3ccccc3)CC2)c1 | 0 | -2 | 2 | -3 | -1
O=C(NC(=S)NCc1ccccc1)c1ccc(Br)o1 | 0 | -1 | 1 | -2 | 1
O=C(N/N=C/c1cccc([N+](=O)[O-])c1)C1CC1c1ccccc1 (stereo unspecified) | -1 | -2 | -1 | 9.1* | -3
Cc1noc(C)c1S(=O)(=O)N(C)C[C@@H]1OCc2cn(nn2)CCCC(=O)N([C@H](C)CO)C[C@H]1C | 0 | -1 | -1 | -4 | -2
C=CCn1cccc(C(=O)Nc2ccc(Cl)cc2)c1=O | -1 | -1 | 3 | -2 | -1
C=CCN1C(C(=O)OC)CN(Cc2cn(Cc3ccc(OC)cc3)nn2)CCS1(=O)=O (stereo unspecified) | 1 | -2 | -5 | -2 | -2
CC(=O)Nc1nc2ccc(Br)cc2s1 | 0 | -2 | 8 | 2 | 1
CCOC(=O)Nc1nnc(-c2ccccc2OC)s1 | 0 | 0 | 4 | 3 | 5.8*
O=C1C2CSCN2C(=O)CN1CCCN1CCN(C(c2ccccc2)c2ccccc2)CC1 (stereo unspecified) | 0 | 1.2* | -1 | 4 | 0
COc1cccc(NC(=O)c2csc3c2CCCC3)c1 | 2 | 0 | 11* | 2 | 1
O=C(Cn1nc(C(=O)O)c2ccccc2c1=O)Nc1ccc(Br)cc1 | 0 | 1.1* | -3 | -4 | 1
Cn1cc(Cl)c(-c2nc3ccccc3[nH]2)n1 | 1 | 0 | 12* | 1 | 4
O=C(Nc1ccc2cn[nH]c2c1)c1ccc(Cl)c(S(=O)(=O)N2CCOCC2)c1 | 1 | 0 | 5 | 0 | 6.5*
CCOC(=O)C1=CCN(S(=O)(=O)c2ccc(C)cc2)C1c1cccc(C)c1 (stereo unspecified) | -1 | -1 | 0 | 4 | -2
Cc1cc(NC(=O)CSc2nnc(-c3ccc4c(c3)OCCO4)o2)no1 | 3.9* | 0 | 10 | 6 | 4
O=C(Cn1c(=O)oc2ccccc21)Nc1ccccc1N1CCOCC1 | 0 | -2 | 3 | 4 | 0
O=C(Nc1cc(Cl)ccc1N1CCOCC1)c1ccc(Br)o1 | -1 | -1 | 1 | -2 | 0
O=C(O)c1ccc(/C=N\Nc2ccccn2)cc1 | 1 | 0 | 8 | 3 | 6.5*
SMILES | DAX1 StAR inh | ssDAF12 agonist | hgDAF12 agonist | SMARCA2 act | hcDAF-12 act
Cc1ccc(-c2nc(C3CCCN(S(=O)(=O)c4ccc(C)c(C)c4)C3)no2)cc1 (stereo unspecified) | 3 | 1.0* | 7 | -1 | 1
COc1ccc(Nc2ncnc3c2oc2ccccc23)cc1 | 2 | 0 | 12* | 6 | 5
COc1cc(/C=N/NC(=O)CC2(C)OCCCO2)ccc1OCc1ccccc1 | 1 | -1 | 3 | 2 | 1
COc1cccc(-c2cnc(C(O)c3ccc(C)cc3)[nH]2)c1 (stereo unspecified) | 1 | 0 | 7 | -1 | 1
Cc1c(NC2=C(Cl)C(=O)N(c3ccccc3Cl)C2=O)c(=O)n(-c2ccccc2)n1C | 0 | 0.9* | 1 | -1 | 5
CCOC(=O)[C@]12CCCC=C1N(CCc1ccc(OC)c(OC)c1)C(=O)[C@H](CC(=O)NCC13CC4CC(CC(C4)C1)C3)C2 | 1 | -1 | 5 | 0 | -2
COc1ccc(S(=O)(=O)N/N=C/c2ccc(OCCN3CCOCC3)c(OC)c2)cc1 | -1 | -1 | -2 | 1 | -2
CC1(C)CC(=O)/C(=N/Nc2ccc(Cl)cc2)CO1 | 3 | -1 | 11* | 4 | 1
CC(=O)Nc1cccc(-c2nc3ccccc3o2)c1 | 1 | -1 | 1 | 0 | -2
CCc1nc2c(OCCC3CCCCC3)cccn2c1N(C)C(=O)c1cccs1 | -1 | -2 | -2 | -2 | -1
O=C(NC(=S)NC1CCC(O)CC1)c1ccco1 (stereo unspecified) | 4.1* | -1 | 4 | -4 | -1
COc1ccccc1CN1CCc2c([nH]c3ccccc23)C1 | 0 | -1 | -1 | 2 | 3
Cc1sc2nc(COC(=O)CNC(=O)c3ccccc3Cl)[nH]c(=O)c2c1C | 1 | -1 | 0 | -2 | -1
Cc1cc(NC(=O)Nc2cccc(F)c2)n(-c2ccccc2)n1 | -1 | -1 | -2 | -1 | 1
O=c1[nH]c(-c2ccccc2)cnc1-c1ccccc1 | 2 | 0 | 11* | 4 | 5
COc1ccc(NC(=O)c2cc3ccccc3cc2OC)cc1OC | -1 | -1 | 0 | 1 | 0
COCCCN1C(=O)[C@H](CC(=O)N2CCSCC2)[C@]2(C(=O)OC)CCCCC=C12 | 0 | -1 | 1 | -4 | 0
COc1cc(/C=N/NC(=O)Nc2ccccc2)ccc1OC(C)=O | 1 | 0 | 12* | 4 | 3
S=C1NC2(CCCCCC2)NN1c1ccccc1 | 1 | 0 | -1 | -6 | 0
N#Cc1cnc2cc(-c3ccccc3)nn2c1N | 0 | -1 | 4 | 1 | 3
CC1=NN(c2nc(-c3ccc(C)cc3)cs2)C(=O)C1N=Nc1ccc2ccccc2c1 (stereo unspecified) | 0 | 0 | 5 | 1 | 5.7*
CS(=O)(=O)N(CC(=O)N1CCOCC1)c1ccc(Cl)cc1 | 0 | 0 | 0 | 3 | 6.0*
CC(=O)Nc1cc2c(cc1Br)-c1ccccc1C2 | 2 | 0 | 11* | 5 | 6.2*
